Test results taken from PubChem BioAssay (Tox21).
Results filed as inconclusive are left out. Activity calls are given as the source filed them. Unless noted, calls come from the whole dose curve; as a rule, active = well fitted curve in the direction sought with a large enough effect in the repeat runs; inconclusive = weak or mixed curves; inactive = no such curve, though single readings can be large; an effect the other way counts as inactive or inconclusive.

Assays:
[1] = qHTS assay to identify small molecule antagonists of the glucocorticoid receptor (GR) signaling pathway - cell viability counter screen (AID 720693); note: nearly all actives have a fitted effect of over 55% in size
[2] = qHTS assay for identifying genotoxic compounds that show differential cytotoxicity against isogenic chicken DT40 cell lines with known DNA damage response pathways - wild type cell line (AID 743012); note: nearly all actives have a fitted effect of over 60% in size; note: potency is the fitted concentration of half-maximal effect
How it was run: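 Luminescent ATP viability signal (CellTiter-Glo, 30 min RT) recorded after wild type DT40 cells were incubated with compounds for 40 h at 37 C/5% CO2.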

[3] = qHTS assay for identifying genotoxic compounds that show differential cytotoxicity against isogenic chicken DT40 cell lines with known DNA damage response pathways - Rev3 mutant cell line (AID 743014); note: nearly all actives have a fitted effect of over 55% in size; note: potency is the fitted concentration of half-maximal effect
[4] = qHTS assay to identify small molecule antagonists of the androgen receptor (AR) signaling pathway - cell viability counter screen (AID 743033; note: nearly all actives have a fitted effect of over 45% in size)
[5] = qHTS assay to identify small molecule antagonists of the androgen receptor (AR) signaling pathway using the MDA cell line - cell viability counter screen (AID 743041; note: nearly all actives have a fitted effect of over 45% in size)
How it was run: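 Viability read by CellTiter-Fluor fluorescence in the same wells as the antagonist screen, added after 15.5 h of a 16 h, 37C exposure. Human breast carcinoma MDA-kb2 AR-luc cells, compounds co-dosed with agonist R1881.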

[6] = qHTS assay to identify small molecule antagonists of the thyroid receptor (TR) signaling pathway - cell viability counter screen (AID 743064); note: nearly all actives have a fitted effect of over 50% in size; note: potency is the fitted concentration of half-maximal effect
How it was run: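 CellTiter-Fluor readout, 30 min at 37 °C/5% CO2, following 23.5 h incubation of GH3.TRE-Luc cells with test compound and 1 nM T3 (final).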

[7] = system: thyroid hormone receptor (rat, GH3 cells); assay: qHTS assay to identify small molecule agonists of the thyroid receptor (TR) signaling pathway (AID 743066; calls by dose curve; note: potency is the fitted concentration of half-maximal effect)
[8] = qHTS assay to identify small molecule antagonists of the estrogen receptor alpha (ER-alpha) signaling pathway - cell viability counter screen (AID 743074; calls by dose curve;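 note: HEK293 cells carrying ER-alpha-UAS-bla reporter stimulated with 17beta-estradiol; nearly all actives have a fitted effect of over 45% in size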)
[9] = biological target: Estrogen receptor (Homo sapiens) (UniProt P03372); assay: qHTS assay to identify small molecule agonists of the estrogen receptor alpha (ER-alpha) signaling pathway (AID 743075; calls by dose curve;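 note: HEK293 GripTite cells with ER-alpha and UAS-driven beta-lactamase reporter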)
Sequence of Estrogen receptor (Homo sapiens) (P03372 whole entry, looked up): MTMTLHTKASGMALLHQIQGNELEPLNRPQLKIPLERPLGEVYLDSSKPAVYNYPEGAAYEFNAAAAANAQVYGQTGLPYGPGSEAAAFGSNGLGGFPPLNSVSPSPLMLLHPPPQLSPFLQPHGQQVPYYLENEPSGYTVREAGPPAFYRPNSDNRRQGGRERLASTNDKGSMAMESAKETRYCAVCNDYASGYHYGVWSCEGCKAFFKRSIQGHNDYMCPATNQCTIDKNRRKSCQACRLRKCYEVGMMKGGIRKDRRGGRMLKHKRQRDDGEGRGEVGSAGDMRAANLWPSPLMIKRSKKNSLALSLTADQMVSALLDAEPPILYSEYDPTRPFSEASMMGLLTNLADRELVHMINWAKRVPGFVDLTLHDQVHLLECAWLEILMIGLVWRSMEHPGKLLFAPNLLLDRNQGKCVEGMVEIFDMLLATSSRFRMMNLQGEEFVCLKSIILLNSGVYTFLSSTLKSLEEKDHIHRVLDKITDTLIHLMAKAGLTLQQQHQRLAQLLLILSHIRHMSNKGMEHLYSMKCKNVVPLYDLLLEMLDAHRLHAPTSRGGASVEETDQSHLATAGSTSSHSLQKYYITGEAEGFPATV

[10] = biological target: Estrogen receptor (Homo sapiens) (UniProt P03372); assay: qHTS assay to identify small molecule agonists of the estrogen receptor alpha (ER-alpha) signaling pathway using the BG1 cell line (AID 743079); conditions: BG1Luc4E2 cells, ERE-luciferase agonist, 22 h; note: nearly all actives have a fitted effect of over 20% in size; note: potency is the fitted concentration of half-maximal effect
[11] = qHTS assay to identify small molecule antagonists of the estrogen receptor alpha (ER-alpha) signaling pathway using the BG1 cell line (AID 743080; calls by dose curve;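 note: BG1 cells stimulated with 17beta-estradiol alongside compound; nearly all actives have a fitted effect of over 25% in size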)
How it was run: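 After 5 days in phenol-red-free 10% charcoal-stripped FBS medium, BG1-Luc-4E2 cells were seeded, left 24 h at 37 C, co-treated with compounds and 17beta-estradiol for 21.5 h, then assayed for viability and luciferase.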

[12] = qHTS assay to identify small molecule antagonists of the estrogen receptor alpha (ER-alpha) signaling pathway using the BG1 cell line - cell viability counter screen (AID 743081);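 note: compound given together with 17beta-estradiol as the ER stimulus; nearly all actives have a fitted effect of over 45% in size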
[13] = biological target: Aromatase (Homo sapiens) (UniProt P11511); assay: qHTS assay to identify aromatase inhibitors (AID 743083); note: nearly all actives have a fitted effect of over 55% in size
Sequence of Aromatase (Homo sapiens) (P11511 whole entry, looked up): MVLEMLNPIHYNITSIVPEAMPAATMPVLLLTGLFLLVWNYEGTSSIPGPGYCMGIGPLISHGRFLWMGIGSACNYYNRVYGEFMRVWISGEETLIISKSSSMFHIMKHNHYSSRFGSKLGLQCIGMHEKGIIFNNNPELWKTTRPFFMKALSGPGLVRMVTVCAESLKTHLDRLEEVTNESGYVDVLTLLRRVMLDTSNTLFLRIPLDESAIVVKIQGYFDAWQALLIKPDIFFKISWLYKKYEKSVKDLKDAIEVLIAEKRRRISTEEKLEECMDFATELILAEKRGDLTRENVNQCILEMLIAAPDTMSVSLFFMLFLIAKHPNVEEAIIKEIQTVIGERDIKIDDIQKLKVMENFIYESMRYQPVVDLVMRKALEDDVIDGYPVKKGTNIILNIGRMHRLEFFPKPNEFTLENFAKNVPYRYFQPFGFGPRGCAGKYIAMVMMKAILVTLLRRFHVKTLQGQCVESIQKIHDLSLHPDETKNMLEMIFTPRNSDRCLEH

[14] = qHTS assay to identify aromatase inhibitors - cell viability counter screen (AID 743084);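 note: cells stimulated with testosterone during compound exposure; nearly all actives have a fitted effect of over 55% in size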; note: potency is the fitted concentration of half-maximal effect
[15] = qHTS assay for identifying genotoxic compounds that show differential cytotoxicity against isogenic chicken DT40 cell lines with known DNA damage response pathways - Rad54/Ku70 mutant cell line (AID 743015); note: nearly all actives have a fitted effect of over 60% in size; note: potency is the fitted concentration of half-maximal effect
[16] = qHTS assay to identify small molecule antagonists of the thyroid receptor (TR) signaling pathway (AID 743065); note: nearly all actives have a fitted effect of over 55% in size
How it was run: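 Antagonism measured as loss of luciferase signal in GH3 cells stably carrying a TRE-luciferase reporter, co-treated with compound and T3 (1 nM final) for 23.5 h at 37 C. Viability was read in the same well by CellTiter-Fluor.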

[17] = biological target: Estrogen receptor (Homo sapiens) (UniProt P03372); assay: qHTS assay to identify small molecule antagonists of the estrogen receptor alpha (ER-alpha) signaling pathway (AID 743069; active = well fitted curve in the direction sought with a large enough effect in the signal ratio in the repeat runs, not every such curve was filed as active; the % refers to the signal ratio)
How it was run: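 Antagonist mode: compounds in DMSO were co-added with 17beta-estradiol to ER-alpha-bla HEK293 cells (2% charcoal-stripped serum) and left 18 h at 37C. Reporter inhibition was measured as FRET fluorescence after 2 h LiveBLAzer substrate at room temperature.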

[18] = biological target: Androgen receptor (Homo sapiens) (UniProt P10275); assay: qHTS assay to identify small molecule agonists of the androgen receptor (AR) signaling pathway (AID 743036; active = well fitted activation curve with a large enough effect in the signal ratio in the repeat runs, with a control signal flat, not every such curve was filed as active; the % refers to the signal ratio)
Sequence of Androgen receptor (Homo sapiens) (P10275 whole entry, looked up): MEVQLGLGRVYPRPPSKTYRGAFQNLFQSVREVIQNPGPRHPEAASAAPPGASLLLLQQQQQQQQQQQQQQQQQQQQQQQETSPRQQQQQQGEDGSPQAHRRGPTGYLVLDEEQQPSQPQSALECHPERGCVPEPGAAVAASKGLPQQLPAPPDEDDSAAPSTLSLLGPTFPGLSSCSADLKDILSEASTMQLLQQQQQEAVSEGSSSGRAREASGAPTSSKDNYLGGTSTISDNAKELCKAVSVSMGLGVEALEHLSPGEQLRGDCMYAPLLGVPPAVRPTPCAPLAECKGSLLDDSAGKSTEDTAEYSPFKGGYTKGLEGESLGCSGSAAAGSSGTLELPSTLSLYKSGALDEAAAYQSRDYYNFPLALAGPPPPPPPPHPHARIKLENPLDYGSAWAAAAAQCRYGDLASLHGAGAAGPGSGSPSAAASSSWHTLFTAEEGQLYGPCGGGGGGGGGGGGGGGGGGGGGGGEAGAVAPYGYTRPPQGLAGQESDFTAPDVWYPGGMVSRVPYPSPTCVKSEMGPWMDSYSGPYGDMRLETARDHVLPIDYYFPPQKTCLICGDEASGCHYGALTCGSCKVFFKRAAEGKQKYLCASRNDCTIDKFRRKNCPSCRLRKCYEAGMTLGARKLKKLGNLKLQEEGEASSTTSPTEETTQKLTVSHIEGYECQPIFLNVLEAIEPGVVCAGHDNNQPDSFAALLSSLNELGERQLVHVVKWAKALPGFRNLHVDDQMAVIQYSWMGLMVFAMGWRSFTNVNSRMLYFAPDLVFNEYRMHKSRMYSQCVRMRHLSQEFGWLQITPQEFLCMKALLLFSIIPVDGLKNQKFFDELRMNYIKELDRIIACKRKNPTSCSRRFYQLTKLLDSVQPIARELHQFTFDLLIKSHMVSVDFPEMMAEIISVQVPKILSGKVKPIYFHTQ
How it was run: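 Following a 4 h settling period, AR-UAS-bla HEK293 cells were dosed with compounds for 16 h at 37C. A 2 h room-temperature incubation with LiveBLAzer B/G FRET substrate preceded the fluorescence measurement.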

[19] = biological target: Androgen receptor (Homo sapiens) (UniProt P10275); assay: qHTS assay to identify small molecule agonists of the androgen receptor (AR) signaling pathway using the MDA cell line (AID 743040; note: nearly all actives have a fitted effect of over 20% in size)
How it was run: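 Luciferase agonist assay: 16 h compound exposure at 37C without CO2 in MDA-kb2 AR-luc cells, whose MMTV promoter responds to both AR and GR. Luminescence measured after 30 min room-temperature incubation with ONE-Glo.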

[20] = biological target: Androgen receptor (Homo sapiens) (UniProt P10275); assay: qHTS assay to identify small molecule antagonists of the androgen receptor (AR) signaling pathway (AID 743035; active = well fitted inhibition curve with a large enough effect in the signal ratio in the repeat runs, not every such curve was filed as active; the % refers to the signal ratio)
How it was run: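 Quantitative HTS of the Tox21 10K library used HEK293 AR-UAS-bla cells stimulated with R1881 alongside compound for 16 h at 37C, followed by beta-lactamase FRET detection (LiveBLAzer B/G, 2 h, RT).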
% is set by controls: 0 for no effect and ±100 for the full control effect.

CCCCCCCCSC(=O)Oc1cc(Cl)nnc1-c1ccccc1
active: Potency [2] 54.5 µM | Potency [3] 54.5 µM
inactive: Potency [1] | Potency [4] | Potency [5] | Potency [6] | Potency [7] | Potency [8] | Potency [9] | activation ([10]; at 70.3 µM (top of the series)) 3.18% | Potency [11] | Potency [12] | Potency [13] | Potency [14]

CC1=C2[C@H]3OC(=O)[C@@H](C)[C@@H]3CC[C@@]2(C)C=CC1=O
inactive: Potency [1] | Potency [2] | Potency [15] | Potency [4] | Potency [5] | Potency [6] | Potency [16] | Potency [7] | Potency [8] | Potency [12] | Potency [13] | Potency [14]

CCOC(=O)CCl
inactive: Potency [1] | Potency [2] | Potency [15] | Potency [4] | Potency [5] | Potency [6] | Potency [16] | Potency [7] | Potency [17] | Potency [8] | Potency [9] | activation ([10]; at 70.3 µM (top of the series)) 26.5% | Potency [11] | Potency [12] | Potency [13] | Potency [14]

Cn1c(N)nc2c3cccnc3ccc21
active: Potency [6] 26 µM | Potency [14] 29.1 µM
inactive: Potency [1] | Potency [2] | Potency [15] | Potency [4] | Potency [5] | Potency [16] | Potency [7] | Potency [8] | Potency [9] | activation ([10]; at 70.3 µM (top of the series)) 9.73% | Potency [11] | Potency [13]

N#CN
inactive: Potency [1] | Potency [2] | Potency [15] | Potency [4] | Potency [5] | Potency [6] | Potency [16] | Potency [7] | Potency [17] | Potency [8] | Potency [9] | activation ([10]; at 70.3 µM (top of the series)) -14.8% | activation ([10]; at 260 µM (top of the series)) -1.65% | Potency [11] | Potency [12] | Potency [13] | Potency [14]

COc1ccc(CN2CCNCC2)c(OC)c1OC
inactive: Potency [1] | Potency [2] | Potency [15] | Potency [4] | Potency [5] | Potency [6] | Potency [16] | Potency [7] | Potency [17] | Potency [8] | Potency [9] | activation ([10]; at 32.5 µM (top of the series)) 3.39% | Potency [11] | Potency [12] | Potency [13] | Potency [14]

CN(CCO)CCO
inactive: Potency [1] | Potency [2] | Potency [15] | Potency [4] | Potency [5] | Potency [6] | Potency [16] | Potency [7] | Potency [17] | Potency [8] | Potency [9] | activation ([10]; at 95 µM (top of the series)) -2.37% | Potency [11] | Potency [12] | Potency [13] | Potency [14]

O=C(CCl)NCO
inactive: Potency [1] | Potency [2] | Potency [3] | Potency [15] | Potency [5] | Potency [6] | Potency [16] | Potency [7] | Potency [17] | Potency [8] | Potency [9] | activation ([10]; at 70.3 µM (top of the series)) -9.09% | Potency [11] | Potency [12] | Potency [13] | Potency [14]

CCOc1cc(OP(=S)(OC)OC)nc(CC)n1
inactive: Potency [1] | Potency [2] | Potency [15] | Potency [4] | Potency [5] | Potency [6] | Potency [17] | Potency [8] | Potency [9] | activation ([10]; at 70.3 µM (top of the series)) -2.44% | Potency [11] | Potency [12] | Potency [13] | Potency [14]

C[C@H](CN1CCOCC1)C(C(=O)N1CCCC1)(c1ccccc1)c1ccccc1
active: Potency [2] 33.2 µM | Potency [15] 59.1 µM
inactive: Potency [1] | Potency [4] | outcome [18] | outcome [19] | Potency [7] | Potency [9] | activation ([10]; at 95 µM (top of the series)) -2.63% | Potency [11] | Potency [13] | Potency [14]

CNC(=O)O/N=C(/CSC)C(C)(C)C
inactive: Potency [1] | Potency [2] | Potency [15] | Potency [4] | Potency [20] | outcome [18] | outcome [19] | Potency [5] | Potency [6] | Potency [16] | Potency [17] | Potency [8] | Potency [9] | activation ([10]; at 70.3 µM (top of the series)) -5.87% | Potency [11] | Potency [12] | Potency [13] | Potency [14]
active: Potency [7] 61.1 µM

Nc1c(Cl)c(F)nc(OCC(=O)O)c1Cl
inactive: Potency [1] | Potency [2] | Potency [15] | Potency [4] | outcome [19] | Potency [5] | Potency [6] | Potency [16] | Potency [7] | Potency [17] | Potency [8] | Potency [9] | activation ([10]; at 70.3 µM (top of the series)) -0.92% | Potency [11] | Potency [12] | Potency [13] | Potency [14]

CC(Cl)(Cl)Cl
inactive: Potency [1] | Potency [2] | Potency [15] | Potency [4] | Potency [5] | Potency [6] | Potency [16] | Potency [7] | Potency [8] | Potency [12] | Potency [13] | Potency [14]

CCNc1nc(Cl)nc(NC(C)(C)C)n1
active: Potency [10] 9.69 µM
